For 10 compounds, outcome and Potency results are on record in PubChem BioAssay (NCATS).

Inconclusive results are not listed. The source made the active and inactive calls. Unless noted, the call rests on the fitted dose curve; in most records, active means well fitted curve in the direction sought with a large enough effect; inconclusive means small, poorly fitted or top-dose-only effect, or another doubt; inactive means no such curve, though single readings can be large; an effect the other way counts as inactive or inconclusive.

A short description of assay [1]: S16 Schwann cell viability assay (CellTiter-Glo assay) (AID 624031).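 Further: native untransfected S16 rat Schwann cells; cellular ATP luminescence as a viability measure; nearly all actives have a fitted effect of over 70% in size.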 As to conditions: S16 rat Schwann cells viability, 24 h; series mostly up to 25.7 µM. Put shortly:
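Cells were seeded at 500-750 per well in phenol red-free DMEM with 10% FBS and left overnight. Compounds or DMSO were pinned in, incubation ran 24 h at 37 °C/5% CO2, then CellTiter-Glo reagent was added and luminescence measured.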
In general terms: In ATP-based viability assays light output follows the ATP content of the culture.

Another assay deals with 3D7. Briefly: qHTS profiling for inhibitors of Plasmodium falciparum proliferation (AID 504749). Further: nearly all actives have a fitted effect of over 60% in size. Further: potency means the concentration at half of the fitted maximal effect. As to conditions: P. falciparum in erythrocytes, SYBR Green DNA, 72 h; series mostly up to 12.8 µM. Put shortly:
(§1)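 SYBR Green fluorescence (ex 485 nm, em 535 nm) reports parasite DNA after 72 h compound exposure of infected red cells at 0.3% parasitemia, 2.5% hematocrit; signal normalized to 0.29 uM artemisinin and vehicle wells.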
(In general: In qHTS, concentration-response curves come from the screen itself.)

Another assay deals with CP192. Described as above. As to conditions: P. falciparum in erythrocytes, SYBR Green DNA, 72 h; series mostly up to 12.8 µM. In outline:
as §1

In a further assay the test system is CP211. The description is as above. As to conditions: P. falciparum in erythrocytes, SYBR Green DNA, 72 h; series mostly up to 12.8 µM. Put shortly:
as §1

For the next assay, the system named is CP237. The description is as above. As to conditions: P. falciparum in erythrocytes, SYBR Green DNA, 72 h; series mostly up to 12.8 µM. Put shortly:
as §1

The subject of the next assay is CP238. Described as above. As to conditions: P. falciparum in erythrocytes, SYBR Green DNA, 72 h; series mostly up to 12.8 µM. Put shortly:
as §1

For the next assay, the system named is CP256. The assay is described as above. To be noted: P. falciparum in erythrocytes, SYBR Green DNA, 72 h; series mostly up to 12.8 µM. In outline: as §1
A further assay deals with CP260. The assay is described as above. As to conditions: P. falciparum in erythrocytes, SYBR Green DNA, 72 h; series mostly up to 12.8 µM. Put shortly: as §1
In another assay the test system is CP266. The description is as above. To be noted: P. falciparum in erythrocytes, SYBR Green DNA, 72 h; series mostly up to 12.8 µM. Put shortly: as §1
In a further assay the test system is CP291. Described as above. To be noted: P. falciparum in erythrocytes, SYBR Green DNA, 72 h; series mostly up to 12.8 µM. In outline:
as §1

The test system of a further assay is CP315. Described as above. To be noted: P. falciparum in erythrocytes, SYBR Green DNA, 72 h; series mostly up to 12.8 µM. In outline:
as §1

The test system of another assay is CP325. Described as above. To be noted: P. falciparum in erythrocytes, SYBR Green DNA, 72 h; series mostly up to 12.8 µM. In outline: as §1
The test system of another assay is CP329. Described as above. To be noted: P. falciparum in erythrocytes, SYBR Green DNA, 72 h; series mostly up to 12.8 µM. Put shortly:
as §1

The subject of the next assay is CP335. The assay is described as above. As to conditions: P. falciparum in erythrocytes, SYBR Green DNA, 72 h; series mostly up to 12.8 µM. Put shortly: as §1
The next assay relates to DIV17. The assay is described as above. To be noted: P. falciparum in erythrocytes, SYBR Green DNA, 72 h; series mostly up to 12.8 µM. In outline:
as §1

The subject of a further assay is ICS. The assay is described as above. As to conditions: P. falciparum in erythrocytes, SYBR Green DNA, 72 h; series mostly up to 12.8 µM. In outline:
as §1

The next assay concerns P94_40. The description is as above. To be noted: P. falciparum in erythrocytes, SYBR Green DNA, 72 h; series mostly up to 12.8 µM. Put shortly:
as §1

The next assay has as its system PC26. The description is as above. To be noted: P. falciparum in erythrocytes, SYBR Green DNA, 72 h; series mostly up to 12.8 µM. Put shortly: as §1
The subject of the next assay is TAB109. The description is as above. As to conditions: P. falciparum in erythrocytes, SYBR Green DNA, 72 h; series mostly up to 12.8 µM. In outline: as §1
The nature of assay [2]: S16 Schwann cell PMP22 intronic element beta-lactamase assay (AID 624044; calls by dose curve; further: nearly all actives have a fitted effect of over 15% in size; further: potency means the concentration at half of the fitted maximal effect). To be noted: S16 rat Schwann cells, PMP22 element beta-lactamase FRET, 24 h; series mostly up to 17.1 µM. Put shortly:
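Beta-lactamase reporter under a PMP22 intronic regulatory element in stable S16 rat Schwann cells; 24 h compound exposure. 460 nm blue signal normalized between DMSO (0%) and potassium clavulanate, with 535 nm FRET tracking viability; curves classed by r2 and response.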

`C[C@@]12C=CC(=O)C=C1CCC1C3CC(O)[C@@](O)(C(=O)CO)[C@]3(C)CC(O)[C@]12F` (some centres undefined): in assay [1], the compound was called inactive. The Potency entry in the assay with 3D7, with CP192, with CP211, in the assay with CP237, with CP238 and with CP256 was “inactive” in each case. In addition, the Potency result in the assay with CP260, in the assay on CP266, in the assay on CP291, in the assay on CP315, in the assay on CP325 and with CP329 was “inactive” each time. Moreover, the Potency result with CP335, in the assay on DIV17, in the assay on ICS, in the assay with P94_40, in the assay on PC26 and in the assay on TAB109 was “inactive” each time.

As to `CCC(=O)O[C@@]1(C(=O)CCl)C(C)CC2C3CCC4=CC(=O)C=C[C@@]4(C)[C@]3(F)C(O)C[C@]21C` (some centres undefined), the outcome in assay [1] was inactive. For the same compound, the Potency result in assay [2] was “inactive”. For the same compound, the Potency was 10000 nM (active) in the assay with CP237; 7940 nM (active) in the assay with CP238; 10000 nM (active) in the assay on CP260; 10700 nM (active) with CP335; 15100 nM (active) in the assay with DIV17; 10000 nM (active) with ICS. For the same compound, the Potency in the assay with P94_40 was 11200 nM (active); in the assay on PC26, 10700 nM (active); in the assay with TAB109, 11200 nM (active).

Consider `C[C@]12CCC(=O)C=C1CCC1C2C(=O)C[C@]2(C)C1CC[C@]2(O)C(=O)CO` (some centres undefined), for which the compound was called inactive in assay [1]. Also, the Potency result (in assay [2]; with 3D7; in the assay on CP192; in the assay with CP211; with CP237; in the assay with CP238) was “inactive” in each case. Moreover, the Potency entry in the assay on CP256, in the assay on CP260, in the assay with CP266, in the assay on CP291, with CP315 and with CP325 was “inactive” throughout. For the same compound, the Potency entry in the assay with CP329, in the assay on CP335, in the assay on DIV17, in the assay on ICS, with P94_40 and in the assay with PC26 was “inactive” throughout. Besides, in the assay on TAB109, the Potency entry was “inactive”.

As for `CC1(C)OC2CC(=O)OC[C@@]23C1CC(=O)[C@]1(C)C3CC[C@@]2(C)C(c3ccoc3)OC(=O)C3O[C@@]321` (some centres undefined), the call in assay [1] was inactive. Also, the Potency entry in the assay on 3D7, with CP192, with CP211, in the assay on CP237, in the assay with CP238 and in the assay with CP256 was “inactive” each time. In addition, the Potency result with CP260, with CP266, in the assay with CP291, in the assay on CP315, in the assay with CP325 and in the assay on CP329 was “inactive” each time. The Potency result in the assay with CP335, with DIV17, in the assay on ICS, in the assay with P94_40, with PC26 and with TAB109 was “inactive” in each case.

`COC1OC(CO)C(OC2OC(C(=O)O)C(OC3OC(COS(=O)(=O)O)C(OC4OC(C(=O)O)C(OC5OC(CO)C(OC6OC(C(=O)O)C(OC7OC(COS(=O)(=O)O)C(OC8OC(C(=O)O)=C[C@H](O)C8OS(=O)(=O)O)C(O)C7NC(C)=O)[C@@H](O)C6O)C(O)C5NC(C)=O)[C@@H](O)C4O)C(O)C3NC(C)=O)[C@@H](O)C2O)C(O)C1NC(C)=O` (some centres undefined): the outcome in [1] was inactive. In addition, the Potency entry (in assay [2]; with CP192; with CP211; in the assay with CP266; in the assay on CP291; in the assay on CP315) was “inactive” each time. The Potency entry with CP325 and with CP329 was “inactive” in each case. For the same compound, the Potency in the assay on ICS is 12600 nM (active).

Turning to `COC(=O)N/N=C/C1=C[N+](=O)c2ccccc2[N+]1=O`, in assay [1], the compound was classed as inactive. In addition, the Potency entry (in [2]; with 3D7; in the assay on CP192; with CP211; in the assay with CP237; in the assay on CP238) was “inactive” throughout. Besides, the Potency entry with CP256, in the assay on CP260, in the assay with CP266, with CP291, with CP315 and with CP325 was “inactive” in each case. For the same compound, the Potency result in the assay with CP329, in the assay with CP335, with DIV17, in the assay on ICS, in the assay with P94_40 and in the assay with PC26 was “inactive” throughout. Also, in the assay on TAB109, the Potency result was “inactive”.

With `COc1ccc(CC(N)C(=O)NC2C(CO)OC(n3cnc4c(N(C)C)ncnc43)C2O)cc1` (centres undefined), the Potency in [2] is 7070 nM (active); with 3D7 it was 1000 nM (active); in the assay with CP192 it was 1070 nM (active); in the assay with CP211, 478 nM (active); in the assay with CP237 it was 891 nM (active); with CP238, 794 nM (active). The Potency was 1000 nM (active) in the assay with CP256; 891 nM (active) in the assay with CP260; 1200 nM (active) in the assay with CP266; 1070 nM (active) in the assay on CP291; 849 nM (active) in the assay with CP315; 1070 nM (active) in the assay on CP325. Moreover, the Potency was 1070 nM (active) in the assay with CP329; 757 nM (active) in the assay on CP335; 757 nM (active) in the assay on DIV17; 316 nM (active) in the assay with ICS; 891 nM (active) in the assay on P94_40; 849 nM (active) with PC26. For the same compound, in the assay with TAB109, the Potency is 891 nM (active).

In the case of `OCC1OC(n2cnc3c(=S)nc[nH]c32)C(O)C1O` (centres undefined), the call in assay [1] was inactive. The Potency entry (in assay [2]; in the assay with 3D7; in the assay with CP192; in the assay on CP211; in the assay with CP237; with CP238) was “inactive” in each case. The Potency entry in the assay on CP256, in the assay with CP260, in the assay with CP266, with CP291, in the assay on CP315 and with CP325 was “inactive” each time. For the same compound, the Potency result in the assay on CP329, in the assay with CP335, with DIV17, with ICS, in the assay with P94_40 and in the assay on PC26 was “inactive” throughout. Further, in the assay with TAB109, the Potency result was “inactive”.

Take `C=Cc1c(C)/c2[n-]/c1=C\c1[n-]c(c(CC)c1C)/C=c1\[n-]c3c(c1C)C(=O)C(C(=O)[O-])C=3c1[n-]c(c(C)c1CCC(=O)[O-])\C=2.[Cu].[Na+].[Na+]` (centres undefined): in [1], the result was inactive. The Potency result (in [2]; in the assay with 3D7; in the assay with CP211; with CP256; in the assay with CP266; in the assay on CP291) was “inactive” in each case. Besides, the Potency entry with CP325 and in the assay with CP329 was “inactive” in each case.

With `CCC1OC(=O)CC(O)C(C)[C@@H](O[C@@H]2OC(C)[C@H](O[C@@H]3C[C@@](C)(O)C(O)C(C)O3)C(N(C)C)C2O)[C@H](CC=O)CC(C)C(=O)/C=C/C(C)=C/[C@@H]1COC1OC(C)C(O)C(OC)[C@@H]1OC` (some centres undefined), the compound was called inactive in [1]. Besides, in [2], the Potency entry was “inactive”. For the same compound, the Potency in the assay with CP256 is 1410 nM (active); in the assay with CP260, 1120 nM (active); in the assay with CP335 it was 1350 nM (active); in the assay with ICS it was 2820 nM (active); with TAB109, 891 nM (active).
